Laboratory results: PubChem BioAssay (NCATS)
A number with no mark means an inactive call. Records with an inconclusive call do not appear. Active and inactive are the calls of the source. Unless noted, calls follow the shape of the dose curve; as a rule, active = well fitted curve in either direction with a large enough effect (not every such curve was filed as active); inconclusive = small, poorly fitted or top-dose-only effect, or another doubt; inactive = flat fitted curve, though single readings scatter.

Assays:
[1] = biological target: Lysosomal acid glucosylceramidase (Homo sapiens) (UniProt P04062); experiment: Glucocerebrosidase-p2 (AID 348; in the data active = potency below about 10 µM; also: potency is read from the fitted curve at half-maximal effect); details: purified GBA, blue fluorogenic substrate, 40 min
Sequence of Lysosomal acid glucosylceramidase (Homo sapiens) (P04062 whole entry, looked up): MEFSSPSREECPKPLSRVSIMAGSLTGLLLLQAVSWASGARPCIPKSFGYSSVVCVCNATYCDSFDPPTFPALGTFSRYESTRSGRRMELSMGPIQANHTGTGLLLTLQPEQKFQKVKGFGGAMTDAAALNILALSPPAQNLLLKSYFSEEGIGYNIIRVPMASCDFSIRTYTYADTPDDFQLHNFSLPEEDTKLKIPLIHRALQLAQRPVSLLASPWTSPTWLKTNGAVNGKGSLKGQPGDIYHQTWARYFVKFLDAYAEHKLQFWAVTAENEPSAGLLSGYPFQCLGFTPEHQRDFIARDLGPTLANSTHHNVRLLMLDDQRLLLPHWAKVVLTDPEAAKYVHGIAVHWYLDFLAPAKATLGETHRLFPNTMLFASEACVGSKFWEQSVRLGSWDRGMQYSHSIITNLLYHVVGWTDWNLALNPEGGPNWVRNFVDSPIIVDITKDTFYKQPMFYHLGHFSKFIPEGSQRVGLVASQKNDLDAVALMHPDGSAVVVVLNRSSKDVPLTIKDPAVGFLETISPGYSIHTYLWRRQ
In short: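 Normal human glucocerebrosidase (0.2 nM) with blue fluorogenic substrate (80 uM final) in citrate/phosphate pH 5.9 with 10mM sodium taurocholate, 0.01% tween-20; 40 min RT, NaOH/glycine stop; fluorescence Ex 365/Em 440; AC50 from a titration from 0.6 nM upwards.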

[2] = AP1 Signaling Pathway (AID 357); details: ME-180 AP-1-bla reporter, EGF-induced, beta-lactamase ratio, 5 h; at 7.69 µM (top of the series) unless noted; also: % is scaled to controls: 0 for no effect and ±100 for the full control effect
In short: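 AP-1-bla ME-180 cells with beta-lactamase reporter under AP-1 response element, stimulated with EC50 EGF; compounds titrated, 5 hours at 37 degrees Celsius. CCF4 read at 460/530 nm ratio; positive and negative modulators judged by AC50.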

[3] = biological target: Cytochrome P450 1A2 (Homo sapiens) (UniProt P05177); experiment: p450-cyp1a2 (AID 410; calls by dose curve; also: potency is read from the fitted curve at half-maximal effect); details: recombinant CYP1A2, luciferin-ME demethylation, luminescence; series mostly up to 57 µM
Sequence of Cytochrome P450 1A2 (Homo sapiens) (P05177 whole entry, looked up): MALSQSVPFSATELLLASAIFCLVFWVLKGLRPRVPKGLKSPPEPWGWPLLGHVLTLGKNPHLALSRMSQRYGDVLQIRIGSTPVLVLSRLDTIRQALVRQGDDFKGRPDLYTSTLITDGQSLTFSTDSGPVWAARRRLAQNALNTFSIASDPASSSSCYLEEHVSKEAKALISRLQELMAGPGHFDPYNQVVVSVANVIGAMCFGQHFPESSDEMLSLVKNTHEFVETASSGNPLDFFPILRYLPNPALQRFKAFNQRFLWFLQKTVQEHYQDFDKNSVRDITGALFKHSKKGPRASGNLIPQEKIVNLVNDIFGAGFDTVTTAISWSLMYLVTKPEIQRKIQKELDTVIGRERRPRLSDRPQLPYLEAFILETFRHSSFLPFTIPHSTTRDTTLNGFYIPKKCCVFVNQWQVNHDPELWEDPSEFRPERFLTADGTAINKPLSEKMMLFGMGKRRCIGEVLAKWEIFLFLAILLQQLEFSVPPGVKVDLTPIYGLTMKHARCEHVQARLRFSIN
In short: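 20nM CYP1A2, 100uM Luciferin-ME (=Km), 100mM KPO4; cpd 10 min RT; +NADPH regen, 60 min RT; stop/detect 20 min; luminescence. Normalized to furafylline 57 uM = full inhibition.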

[4] = NFAT Signaling Pathway (AID 444); details: Jurkat NFAT-bla M1, carbachol, beta-lactamase ratio, 5 h; at 7.69 µM (top of the series) unless noted;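 also: carbachol stimulus at about its EC50 of 1 µM final; % is scaled to controls: 0 for no effect and ±100 for the full control effect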
In short: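 Jurkat cells carrying an NFAT-driven β-lactamase reporter and co-transfected muscarinic M1 receptor were treated with compound plus carbachol (1 uM final, an EC50 level) for 5 h at 37 °C. CCF4 loading followed for 1 h at RT; 460/530 nm ratio gave %activity.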

[5] = Stat Signaling Pathway (AID 446); details: ME-180 SIE beta-lactamase reporter, IL-6 stimulated, 5 h; at 7.69 µM (top of the series) unless noted;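 also: ME-180 cervical cancer cells given 40 pM IL-6 alongside compound; SIE-controlled beta-lactamase reporter measured as 460/530 nm FRET emission ratio; % is scaled to controls: 0 for no effect and ±100 for the full control effect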
In short: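 FRET read-out (405 nm excitation, 460/530 nm emission) of a beta-lactamase reporter under a STAT-inducible element in ME-180 cervical carcinoma cells. Cells with compound receive 40 pM IL-6 for 5 h. Values are normalised to AC90 stimulation and AC90 JAK-inhibitor controls.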

[6] = biological target: Glucocorticoid receptor (Homo sapiens) (UniProt P04150); experiment: GR-GFP Redistribution (AID 450;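 active = compounds whose dose series gives a full or clear partial fitted curve of increased nuclear translocation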; also: potency is read from the fitted curve at half-maximal effect); details: U2OS GR-GFP nuclear translocation, laser cytometry, 2 h
Sequence of Glucocorticoid receptor (Homo sapiens) (P04150 whole entry, looked up, the tested form may be a part): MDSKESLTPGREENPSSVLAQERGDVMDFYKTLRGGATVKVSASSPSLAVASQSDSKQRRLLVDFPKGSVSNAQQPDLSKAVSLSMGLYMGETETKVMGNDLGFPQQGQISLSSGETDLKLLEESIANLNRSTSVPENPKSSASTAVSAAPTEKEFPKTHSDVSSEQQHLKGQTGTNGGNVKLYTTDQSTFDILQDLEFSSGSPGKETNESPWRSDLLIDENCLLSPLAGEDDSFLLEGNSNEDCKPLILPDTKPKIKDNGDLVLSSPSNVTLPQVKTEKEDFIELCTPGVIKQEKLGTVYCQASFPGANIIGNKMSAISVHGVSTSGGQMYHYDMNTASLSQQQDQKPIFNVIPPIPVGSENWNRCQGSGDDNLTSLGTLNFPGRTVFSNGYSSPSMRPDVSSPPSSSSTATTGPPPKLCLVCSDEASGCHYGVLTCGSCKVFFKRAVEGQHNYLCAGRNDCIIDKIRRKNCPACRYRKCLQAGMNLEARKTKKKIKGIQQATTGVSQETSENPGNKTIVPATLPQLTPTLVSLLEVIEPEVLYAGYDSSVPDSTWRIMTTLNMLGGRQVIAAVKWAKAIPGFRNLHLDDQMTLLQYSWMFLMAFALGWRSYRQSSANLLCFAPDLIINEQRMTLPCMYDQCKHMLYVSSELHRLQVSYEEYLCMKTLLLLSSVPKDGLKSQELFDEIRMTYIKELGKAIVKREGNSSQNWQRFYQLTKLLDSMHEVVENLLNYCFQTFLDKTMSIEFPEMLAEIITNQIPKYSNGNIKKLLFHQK

[7] = biological target: Glucocorticoid receptor (Homo sapiens) (UniProt P04150); experiment: GR-EFC Redistribution (AID 451; calls by dose curve; also: potency is read from the fitted curve at half-maximal effect); details: CHO-K1 GR-EFC translocation, beta-gal luminescence, 2 h
In short: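 CHO-K1 cells stably expressing nuclear-localized β-gal enzyme acceptor and GR fused C-terminally to the enzyme donor fragment; ligand-driven nuclear translocation restores β-gal by complementation. Compounds titrated up to 46 uM final, 2 h at 37 °C; luminescence read.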

[8] = biological target: Mitogen-activated protein kinase 10 (Mus musculus) (UniProt Q61831); experiment: JNK3 AlphaScreen Assay (AID 530); details: JNK3 lysate, c-Jun phosphorylation; series mostly up to 57.1 µM;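 also: kinase came from lysate of stimulated human HepG2 cells; signal reports phosphorylation of biotinylated GST-cJun 1-79 at Ser73 with 10 µM ATP; % is scaled to controls: 0 for no effect and ±100 for the full control effect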
In short: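 Biotinylated GST-cJun(1-79) served as substrate for JNK3 in HepG2 lysates stimulated with IL-1beta and TNF-alpha. ATP was 10 uM final, pH 7.6. Ser73 phosphorylation was quantified by AlphaScreen (680 nm excitation).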

[9] = biological target: 3',5'-cyclic-AMP phosphodiesterase 4B (Homo sapiens) (UniProt Q07343); experiment: qHTS Assay for Inhibitors of PDE-IV (AID 607; active = well fitted activation curve with a large enough effect in the main read-out, with a control signal flat, not every such curve was filed as active; also: % of control where 0% means no effect); details: HEK293 ACTOne CNG channel cells, membrane potential fluorescence; series mostly up to 22.9 µM
Sequence of 3',5'-cyclic-AMP phosphodiesterase 4B (Homo sapiens) (Q07343 whole entry, looked up): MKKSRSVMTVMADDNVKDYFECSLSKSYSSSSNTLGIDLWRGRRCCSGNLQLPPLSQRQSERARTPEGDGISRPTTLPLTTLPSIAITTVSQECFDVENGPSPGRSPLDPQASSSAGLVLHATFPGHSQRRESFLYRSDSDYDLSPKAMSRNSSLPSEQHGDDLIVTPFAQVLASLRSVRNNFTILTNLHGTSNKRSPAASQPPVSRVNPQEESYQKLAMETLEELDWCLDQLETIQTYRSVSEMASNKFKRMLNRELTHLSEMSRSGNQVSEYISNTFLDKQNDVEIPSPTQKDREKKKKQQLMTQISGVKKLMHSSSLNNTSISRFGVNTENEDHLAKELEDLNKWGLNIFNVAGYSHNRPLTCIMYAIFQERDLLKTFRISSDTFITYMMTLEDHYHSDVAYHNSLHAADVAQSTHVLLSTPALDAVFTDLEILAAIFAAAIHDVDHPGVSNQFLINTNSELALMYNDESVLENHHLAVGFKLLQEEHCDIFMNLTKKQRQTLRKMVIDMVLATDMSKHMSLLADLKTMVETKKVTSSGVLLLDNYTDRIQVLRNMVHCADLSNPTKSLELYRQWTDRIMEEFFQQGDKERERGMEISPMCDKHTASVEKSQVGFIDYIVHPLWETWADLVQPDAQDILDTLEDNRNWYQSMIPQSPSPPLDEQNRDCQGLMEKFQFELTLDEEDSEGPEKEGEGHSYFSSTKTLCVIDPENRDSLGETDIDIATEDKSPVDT
In short: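 Cell-based read-out of cAMP via a modified cyclic nucleotide-gated channel and membrane potential dye (535/590 nm) in HEK293 cells expressing PDE4 endogenously. Compounds tested up to 22.9 uM final; 100 uM RO 20-1724 reference.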

[10] = biological target: Cytochrome P450 2C19 (Homo sapiens) (UniProt P33261); experiment: qHTS Assay for Inhibitors and Substrates of Cytochrome P450 2C19 (AID 899; active = well fitted curve in the direction sought with a large enough effect; an effect the other way counts as inactive or inconclusive; also: nearly all actives have a fitted effect of over 60% in size; also: potency is read from the fitted curve at half-maximal effect); details: recombinant CYP2C19, luciferin-H EGE luminescence; series mostly up to 57.1 µM
Sequence of Cytochrome P450 2C19 (Homo sapiens) (P33261 whole entry, looked up): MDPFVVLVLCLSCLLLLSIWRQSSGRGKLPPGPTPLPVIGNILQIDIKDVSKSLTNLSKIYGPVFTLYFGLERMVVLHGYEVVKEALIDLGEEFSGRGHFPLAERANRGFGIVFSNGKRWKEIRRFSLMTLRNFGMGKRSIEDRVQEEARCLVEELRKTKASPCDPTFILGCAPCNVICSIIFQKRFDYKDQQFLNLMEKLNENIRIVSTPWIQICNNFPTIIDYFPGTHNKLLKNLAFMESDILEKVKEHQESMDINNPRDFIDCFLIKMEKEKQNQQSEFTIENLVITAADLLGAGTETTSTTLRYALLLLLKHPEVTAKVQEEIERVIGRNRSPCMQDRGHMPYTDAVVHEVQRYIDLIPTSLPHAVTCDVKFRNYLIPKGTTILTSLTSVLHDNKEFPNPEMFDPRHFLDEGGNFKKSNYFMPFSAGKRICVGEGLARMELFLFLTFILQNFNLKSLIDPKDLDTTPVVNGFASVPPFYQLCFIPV
In short: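 Human CYP2C19 (5nM) with Luciferin-H EGE at 10uM (its KM) in 50mM KPO4 was preincubated with compound for 10 min at 37C. NADPH regeneration started a 60 min 37C reaction. Luciferin was read by luminescence, normalized to 57uM ketoconazole.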

[11] = Primary qHTS for small molecule stabilizers of the endoplasmic reticulum resident proteome: Secreted ER Calcium Modulated Protein (SERCaMP) assay (AID 1508630; active = well fitted curve in the direction sought with a large enough effect; an effect the other way counts as inactive or inconclusive; also: % is scaled to controls: 0 for no effect and ±100 for the full control effect); details: SH-SY5Y GLuc-SERCaMP (Gaussia luciferase released on ER calcium loss) secretion, thapsigargin, luminescence; series mostly up to 38.4 µM
In short: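 The SH-SY5Y reporter protocol was run at 3 concentrations up to 38.3 uM (primary) or 11 concentrations (follow-up): 16 h compound, 100 nM thapsigargin for 4 h, then extracellular luciferase luminescence.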

[12] = biological target: Cytochrome P450 3A4 (Homo sapiens) (UniProt P08684); experiment: qHTS Assay for Activators of Cytochrome P450 3A4 (AID 885; active = well fitted curve in the direction sought with a large enough effect; an effect the other way counts as inactive or inconclusive; also: nearly all actives have a fitted effect of over 65% in size); details: recombinant CYP3A4, Luciferin-PPXE luminescence, 60 min; series mostly up to 57.1 µM
Sequence of Cytochrome P450 3A4 (Homo sapiens) (P08684 whole entry, looked up): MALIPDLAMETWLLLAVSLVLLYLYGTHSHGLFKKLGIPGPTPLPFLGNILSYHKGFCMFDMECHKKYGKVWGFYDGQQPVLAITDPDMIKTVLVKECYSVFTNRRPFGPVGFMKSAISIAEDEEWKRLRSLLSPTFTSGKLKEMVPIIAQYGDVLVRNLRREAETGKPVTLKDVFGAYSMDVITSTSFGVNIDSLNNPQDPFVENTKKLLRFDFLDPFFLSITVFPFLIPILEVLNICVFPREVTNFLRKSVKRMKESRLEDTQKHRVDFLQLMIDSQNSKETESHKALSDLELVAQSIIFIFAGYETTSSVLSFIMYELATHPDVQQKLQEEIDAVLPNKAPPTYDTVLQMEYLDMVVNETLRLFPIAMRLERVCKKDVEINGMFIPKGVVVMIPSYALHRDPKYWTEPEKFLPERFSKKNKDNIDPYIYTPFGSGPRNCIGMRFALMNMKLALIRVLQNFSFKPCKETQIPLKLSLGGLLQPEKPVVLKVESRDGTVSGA
In short: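 Luminescent readout of luciferin formed from 25 uM Luciferin-PPXE (KM level) by 20 nM CYP3A4 in 200 mM KPO4, with 60 min NADPH-driven reaction at room temperature after 10 min compound exposure. Ketoconazole (57 uM) defined 100% inhibition.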

[13] = qHTS Assay for Identification of Small Molecule Agonists for Hypoxia Response Element Signaling Pathway (AID 914; active = well fitted activation curve with a large enough effect in the signal ratio, with a control signal flat, not every such curve was filed as active; the % refers to the signal ratio; also: % of control where 0% means no effect); details: ME-180 (cervical carcinoma) HRE-bla reporter, beta-lactamase ratio, CoCl2, 17 h; activation: active compounds read high
In short: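 A beta-lactamase reporter under hypoxia response element control in ME-180 cells served as the system. Compound titrations plus EC50 CoCl2 ran 17 h at 37 degrees Celsius; AC50 values were fitted from %Activity.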

[14] = biological target: Cytochrome P450 3A4 (Homo sapiens) (UniProt P08684); experiment: qHTS Assay for Inhibitors and Substrates of Cytochrome P450 3A4 (AID 884; active = well fitted curve in the direction sought with a large enough effect; an effect the other way counts as inactive or inconclusive; also: potency is read from the fitted curve at half-maximal effect; nearly all actives have a fitted effect of over 50% in size); details: recombinant CYP3A4, Luciferin-PPXE luminescence; series mostly up to 57.1 µM
In short: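 Luminescent readout of luciferin produced by CYP3A4 (20 nM) dealkylation of Luciferin-PPXE, 25 uM (its KM). NADPH-driven reaction ran 60 min at RT after 10 min compound preincubation; data scaled to 57 uM ketoconazole as 100% inhibition.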

[15] = Confirmation and Secondary Assay for Modulators of Hemoglobin Beta Chain Splicing at IVS2 654 locus (AID 910; active = well fitted curve in the direction sought with a large enough effect; an effect the other way counts as inactive or inconclusive;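 also: per-well total GFP intensity by laser scanning cytometry after 2-day treatment; % of control where 0% means no effect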); details: HeLa EGFP-654 splicing reporter, GFP fluorescence, 48 h; series mostly up to 38.3 µM
In short: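 HeLa cells stably carrying EGFP interrupted by mutant beta-globin IVS2-654 intron (CMV-driven) were treated with compound for 2 days at 37C; corrected splicing was scored as total peak GFP intensity per well (488 nm excitation, 500-520 nm emission).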

[16] = Confirmation and Secondary Assay for Modulators of Hemoglobin Beta Chain Splicing at IVS2 705 locus (AID 930; active = well fitted curve in the direction sought with a large enough effect; an effect the other way counts as inactive or inconclusive;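 also: HeLa cells stably expressing the EGFP-705 splicing reporter; GFP fluorescence per well restored by corrected splicing of the IVS2-705 intron in EGFP; % of control where 0% means no effect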); details: HeLa EGFP-705 splicing reporter, GFP fluorescence, 48 h; series mostly up to 38.3 µM
In short: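 Fluorescence gain (488 nm laser, 500-520 nm PMT) reflects restored correct splicing of a mutant IVS2-705 intron inside EGFP in stably transfected HeLa cells after 2-day compound treatment.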

[17] = biological target: Cytochrome P450 2C9 (Homo sapiens) (UniProt P11712); experiment: qHTS Assay for Inhibitors and Substrates of Cytochrome P450 2C9 (AID 883; active = well fitted curve in the direction sought with a large enough effect; an effect the other way counts as inactive or inconclusive; also: potency is read from the fitted curve at half-maximal effect; nearly all actives have a fitted effect of over 60% in size); details: recombinant CYP2C9, luciferin-H luminescence, 60 min; series mostly up to 57.1 µM
Sequence of Cytochrome P450 2C9 (Homo sapiens) (P11712 whole entry, looked up): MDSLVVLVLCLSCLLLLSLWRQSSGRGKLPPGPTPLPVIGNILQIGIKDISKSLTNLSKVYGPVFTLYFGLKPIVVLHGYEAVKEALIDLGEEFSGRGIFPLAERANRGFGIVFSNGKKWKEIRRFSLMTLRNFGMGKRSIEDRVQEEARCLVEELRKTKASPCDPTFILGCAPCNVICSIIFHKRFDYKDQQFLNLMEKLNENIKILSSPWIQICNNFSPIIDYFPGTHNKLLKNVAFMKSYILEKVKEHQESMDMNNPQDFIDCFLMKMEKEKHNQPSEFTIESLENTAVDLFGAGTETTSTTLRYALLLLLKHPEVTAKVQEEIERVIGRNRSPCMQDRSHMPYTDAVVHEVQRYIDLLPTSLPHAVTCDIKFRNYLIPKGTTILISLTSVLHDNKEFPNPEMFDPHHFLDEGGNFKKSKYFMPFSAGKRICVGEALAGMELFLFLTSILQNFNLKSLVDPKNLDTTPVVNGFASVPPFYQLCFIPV
In short: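 Human CYP2C9 (10nM) hydroxylated Luciferin-H (100uM, at its KM) to luciferin in 25mM KPO4. Compound was preincubated 10 min at 37C, then NADPH regeneration started a 60 min reaction at 37C. Luminescence was read after detection reagent, normalized to 57uM sulphaphenazole.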

N#CCCn1c(=O)cnc2cnc(OCc3ccccc3)nc21
Potency [1]: > 11.4 µM
activity change, negative = inhibition [2]: -4.07%
Potency [3]: 12.6 µM (active)
activity change, negative = inhibition [4]: 0.323%
activity, negative = inhibition [5]: -5.03%
Potency [6]: > 9.22 µM
Potency [7]: > 46 µM
Potency [8]: inactive
Potency [9]: inactive
Potency [10]: inactive
outcome [11]: inactive

O=c1c(CCc2ccccc2)nc2cncnc2n1C1CC1
Potency [1]: > 11.4 µM
activity change, negative = inhibition [2]: -0.738%
Potency [3]: 6.31 µM (active)
activity change, negative = inhibition [4]: -8.26%
activity, negative = inhibition [5]: -4.39%
Potency [6]: > 9.22 µM
Potency [7]: > 46 µM
Potency [8]: inactive
Potency [9]: inactive
Potency [12]: inactive
activation [13]: 6.89%
outcome [11]: inactive

Cn1c(=O)c(-c2ccc(F)cc2)nc2cncnc21
Potency [1]: > 11.4 µM
activity change, negative = inhibition [2]: -16.1%
Potency [3]: 0.158 µM (active)
activity change, negative = inhibition [4]: -1.33%
activity, negative = inhibition [5]: -0.562%
Potency [6]: > 9.22 µM
Potency [7]: > 46 µM
Potency [8]: inactive
Potency [9]: inactive
Potency [12]: inactive
outcome [11]: inactive

COc1ccc(Oc2ncc3nc(C)c(=O)n(C)c3n2)cc1
Potency [1]: > 11.4 µM
activity change, negative = inhibition [2]: 14.2%
Potency [3]: 12.6 µM (active)
activity change, negative = inhibition [4]: -1.39%
activity, negative = inhibition [5]: -6.21%
Potency [6]: > 9.22 µM
Potency [7]: > 46 µM
Potency [8]: inactive
Potency [9]: inactive
Potency [12]: inactive
outcome [11]: inactive

Cc1cccc(CNc2cc(-c3cccc(C#N)c3)ncn2)c1
Potency [1]: > 11.4 µM
activity change, negative = inhibition [2]: -11.1%
Potency [3]: 0.158 µM (active)
activity change, negative = inhibition [4]: 7.94%
activity, negative = inhibition [5]: -3.7%
Potency [6]: > 46 µM
Potency [7]: > 46 µM
Potency [8]: inactive
Potency [9]: inactive
Potency [14]: 7.94 µM (active)
Potency [12]: inactive
Potency [10]: 6.31 µM (active)
Potency [15]: inactive
outcome [16]: inactive
outcome [11]: inactive

N#Cc1cccc(-c2nc3cnc(Nc4ccccc4)nc3n(C[C@H]3CCCO3)c2=O)c1
Potency [1]: > 11.4 µM
activity change, negative = inhibition [2]: -18.6%
Potency [3]: 2 µM (active)
activity change, negative = inhibition [4]: -9.05%
activity, negative = inhibition [5]: -7.94%
Potency [6]: > 9.22 µM
Potency [7]: > 46 µM
Potency [8]: inactive
Potency [9]: inactive
outcome [11]: inactive

COCCn1c(=O)c(-c2ccc(Cl)cc2)nc2cnc(Oc3ccccc3)nc21
Potency [1]: > 11.4 µM
activity change, negative = inhibition [2]: -8.55%
Potency [3]: 0.794 µM (active)
activity change, negative = inhibition [4]: 17.4%
activity, negative = inhibition [5]: -10%
Potency [6]: > 9.22 µM
Potency [7]: > 46 µM
Potency [8]: inactive
Potency [9]: inactive
Potency [17]: 7.94 µM (active)
Potency [12]: inactive
outcome [11]: inactive

COc1ncc2ncc(=O)n(Cc3ccc(F)cc3)c2n1
Potency [1]: > 11.4 µM
activity change, negative = inhibition [2]: -11.8%
Potency [3]: 12.6 µM (active)
activity change, negative = inhibition [4]: -5.96%
activity, negative = inhibition [5]: -7.56%
Potency [6]: > 9.22 µM
Potency [7]: > 46 µM
Potency [8]: inactive
Potency [9]: inactive
Potency [12]: inactive
Potency [10]: 7.94 µM (active)
outcome [11]: inactive

COc1ccc(Oc2ncc3nc(-c4cccs4)c(=O)n(C)c3n2)cc1
Potency [1]: > 11.4 µM
activity change, negative = inhibition [2]: 18.3%
Potency [3]: 3.16 µM (active)
activity change, negative = inhibition [4]: 28.2%
activity, negative = inhibition [5]: 27.9%
Potency [6]: > 9.22 µM
Potency [7]: > 46 µM
Potency [8]: inactive
Potency [9]: inactive
Potency [17]: 3.16 µM (active)
Potency [14]: 3.98 µM (active)
Potency [12]: inactive
outcome [11]: inactive
